The results in this text go back to article PMC4336329 (PLoS ONE, 2015).

Hit rate of the full screen: of about 310,000 compounds, about 2,200 (0.71%) showed an effect of 50% or more. The effect is printed as a negative number. This excerpt belongs to a sample that is enriched for strong results.

Sequence of human ether-à-go-go-related gene (hERG) potassium channel (Q12809 whole entry, looked up): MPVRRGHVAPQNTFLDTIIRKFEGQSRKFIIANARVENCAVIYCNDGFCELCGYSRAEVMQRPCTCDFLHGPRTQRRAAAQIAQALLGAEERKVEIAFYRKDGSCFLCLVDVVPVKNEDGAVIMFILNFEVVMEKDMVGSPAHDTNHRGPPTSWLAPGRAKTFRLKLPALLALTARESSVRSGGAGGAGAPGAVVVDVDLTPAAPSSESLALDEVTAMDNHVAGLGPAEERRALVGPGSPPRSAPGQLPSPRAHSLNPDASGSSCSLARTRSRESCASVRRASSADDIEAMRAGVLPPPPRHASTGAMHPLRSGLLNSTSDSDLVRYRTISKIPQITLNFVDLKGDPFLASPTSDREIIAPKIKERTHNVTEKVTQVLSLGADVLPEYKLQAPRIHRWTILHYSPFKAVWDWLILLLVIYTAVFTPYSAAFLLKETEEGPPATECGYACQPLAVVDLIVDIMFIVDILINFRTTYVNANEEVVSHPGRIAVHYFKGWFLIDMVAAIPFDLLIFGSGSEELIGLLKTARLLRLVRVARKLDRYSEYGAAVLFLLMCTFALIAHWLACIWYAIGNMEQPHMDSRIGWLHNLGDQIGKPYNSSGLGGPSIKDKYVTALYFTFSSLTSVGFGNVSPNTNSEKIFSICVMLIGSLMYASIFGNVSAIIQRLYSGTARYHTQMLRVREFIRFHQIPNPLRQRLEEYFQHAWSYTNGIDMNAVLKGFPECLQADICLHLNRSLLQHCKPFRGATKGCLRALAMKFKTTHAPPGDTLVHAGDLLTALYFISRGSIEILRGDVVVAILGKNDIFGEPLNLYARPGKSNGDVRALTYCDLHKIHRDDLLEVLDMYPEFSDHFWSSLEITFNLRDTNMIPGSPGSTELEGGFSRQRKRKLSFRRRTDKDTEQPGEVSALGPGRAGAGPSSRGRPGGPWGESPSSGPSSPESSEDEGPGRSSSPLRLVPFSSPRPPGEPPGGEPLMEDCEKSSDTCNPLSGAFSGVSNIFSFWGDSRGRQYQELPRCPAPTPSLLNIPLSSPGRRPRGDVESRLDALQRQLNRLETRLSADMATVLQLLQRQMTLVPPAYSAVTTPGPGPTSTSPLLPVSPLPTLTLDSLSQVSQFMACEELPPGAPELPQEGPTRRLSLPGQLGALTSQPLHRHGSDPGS

The assay has as its target human ether-à-go-go-related gene (hERG) potassium channel (human, UniProt Q12809). The assay can be described thus: primary screen, population patch clamp on CHO cells stably expressing hERG; higher = less effect of the substance.
`Clc1ccc2nc(C3CCN(Cc4nnnn4C4CCCCC4)CC3)[nH]c2c1`: the “hERG current change (%, negative = inhibition) at 1uM” value is -16.2%.
As to `CCN(CC(=O)NCc1cccs1)C(=O)/C=C/c1cccc(Br)c1`, the “hERG current change (%, negative = inhibition) at 1uM” value was -42.3%.
As for `COc1ccc(CCn2c(NCCCN3CCOCC3)nc3c2c(=O)[nH]c(=O)n3C)cc1`, the “hERG current change (%, negative = inhibition) at 1uM” value is recorded as 7.24%.
As to `CC(C)Cn1c(N2CCN(C(=O)c3cccs3)CC2)nc2ccccc21`, the “hERG current change (%, negative = inhibition) at 1uM” value is -74.7%.
As for `COc1cc(C(=O)NC2CCCCC2)ccc1OC1CCN(C(C)=O)CC1`, the figure is 11.4%.
As for `Cc1nc2ccccn2c1CN(C)C(=O)C1CCC(=O)N(Cc2cccc(F)c2)C1` (centres unmarked), the figure is -58%; as for `OCC1(Cc2ccccc2)CCN(C2CCN(c3ccccc3F)CC2)CC1`, -38.5%; as for `CC(=O)c1ccc(NC(=S)Nc2cccc(S(=O)(=O)Nc3c(C)n(C)n(-c4ccccc4)c3=O)c2)cc1`, 11.4%.
Turning to `COc1ccc(CN2CCC(N(CCc3ccccc3)Cc3ccccc3)CC2)c(OC)c1.O=C(O)C(=O)O`, the “hERG current change (%, negative = inhibition) at 1uM” value is listed as -79.8%.
To `Cc1ccc(C)c(CN2C(=O)CSc3ccc(C(=O)N4CCCC4)cc32)c1` belongs 5.65%; to `Cn1c(=O)c(C(=O)CN2CCN(Cc3ccc4c(c3)OCO4)CC2)c(N)n(Cc2ccccc2)c1=O`, -40.4%.
As for `COc1ccc2cc(C3(C)NC(=O)N(CC(=O)Nc4c(C)n(C)n(-c5ccccc5)c4=O)C3=O)ccc2c1` (centres unmarked), the figure is 0.395%.
To `COc1ccccc1NC(=O)c1nc[nH]c1C(=O)Nc1ccccc1OC` belongs 22.2%; to `Cc1c(C(=O)NCc2ccc3c(c2)OCO3)oc2ccc(S(=O)(=O)N3CCCC3)cc12`, 19.4%.
`CCC1=Nc2cc(C(=O)NCCCN3CCOCC3)ccc2Sc2ccc(Br)cc21`: the “hERG current change (%, negative = inhibition) at 1uM” value is listed as 15.9%.
For the compound `COc1cccc(NC(=O)c2cc3c(=O)n4ccccc4nc3n(CC(C)C)c2=N)c1`, the “hERG current change (%, negative = inhibition) at 1uM” value was -87.5%.
As for `CC1CCCCN1C(=O)c1ccc(COc2ccc([N+](=O)[O-])cc2)o1` (centres unmarked), the figure is -18.9%; as for `COc1ccccc1-n1c(-c2ccccc2)c[n+]2c1CCc1ccccc1-2.[Br-]`, -34.7%; as for `CC1CC1C(=O)Nc1nc(-c2cccs2)c(-c2cccs2)s1` (centres unmarked), 7.23%.
To `CCCCCC(=O)N1CCN(CCN=CC2=C(O)CC(c3ccc(OC)c(OC)c3)CC2=O)CC1` (centres unmarked) belongs -56.5%.
As for `Cl.NC(=O)c1ccc(OCCC(O)N2CC=C(c3ccc(F)cc3)CC2)cc1` (centres unmarked), the figure is -53%; as for `O=C1C(Cl)=C(N2CCN(Cc3ccccc3)CC2)C(=O)N1c1ccccc1`, 8.07%.
With `Cc1ccc(S(=O)(=O)N2CCC(=O)N(CCOCc3cccc(F)c3)CC2)cc1`, the “hERG current change (%, negative = inhibition) at 1uM” value is recorded as 7.15%.
Regarding `COc1ccc(-c2[nH]ncc2CN2CCC(N3CCSCC3)CC2)cc1F`, the “hERG current change (%, negative = inhibition) at 1uM” value is recorded as 3.77%.
Regarding `CCOC(=O)C1(CC2CCCCO2)CCN(Cc2ccc(OC)cc2F)CC1` (centres unmarked), the “hERG current change (%, negative = inhibition) at 1uM” value is given as -19.8%.
With `COc1ccccc1Nc1nc(N)nc(CN2CC(C)CC(C)C2)n1` (centres unmarked), the “hERG current change (%, negative = inhibition) at 1uM” value was -70.8%.
To `O=[N+]([O-])c1nn(-c2ccccc2)n(O)c1=NC1CCN(Cc2ccccc2)CC1` belongs -16%; to `C=CCOc1cccc(C(=O)N2CCC(CCC(=O)NC3CC3)CC2)c1`, 12.6%.
Turning to `O=C(CCN1CCN(c2ccccc2)CC1)N/N=C/c1ccc([N+](=O)[O-])o1`, the “hERG current change (%, negative = inhibition) at 1uM” value was -58.5%.
As for `CN(C)Cc1ccc(-c2nc3cccc4c3n2CCNC4=O)cc1`, the figure is -0.249%.
To `OCC1(Cc2ccc(F)cc2F)CCCN(Cc2ccc(Cl)cc2)C1` (centres unmarked) belongs -15%; to `Cc1ccccc1NC(=O)/C(=C\c1cccs1)NC(=O)c1ccco1`, -3.3%.
To `CCOc1ccc(C(=O)N2CCN(C(=O)c3ccco3)CC2)cc1OCC` belongs 10.8%.
Take `CCC(=O)/C=C1\Sc2ccccc2N1CC`: the “hERG current change (%, negative = inhibition) at 1uM” value was 4.38%.
To `CCN(CC(=O)Nc1ccc(NC(C)=O)cc1)C(=O)CSc1nnc(-c2ccco2)n1CC` belongs 16.2%; to `ON1C2CCCCC2N(O)C1c1c(F)c(F)c(F)c(F)c1F` (centres unmarked), 17.7%.
Regarding `COc1cccc(/C=N/NC(=O)NC23CC4CC(CC(C4)C2)C3)c1O`, the “hERG current change (%, negative = inhibition) at 1uM” value amounted to 6.53%.
To `CCN1/C(=C/C=C/c2oc3ccc(-c4ccccc4)cc3[n+]2CC)Oc2ccc(-c3ccccc3)cc21.CCOS(=O)(=O)[O-]` belongs -2.56%; to `CC(Cc1ccc(Cl)cc1)N1CCC(n2nccc2NC(=O)C2CCCC2)CC1` (centres unmarked), -67.5%.
To `CCOC(=O)CCc1c(C)c(C#N)c2nc3ccccc3n2c1-n1ccnc1C` belongs -20.4%.
To `Cc1ccc(CN2CC(C(=O)Nc3ccc(F)c([N+](=O)[O-])c3)CC2=O)cc1` (centres unmarked) belongs -1.97%.
